Measurements: PubChem BioAssay (NCATS)
Records with an inconclusive call do not appear. Activity calls are given as the source filed them. Calls follow the shape of the dose curve; as a rule, active = well fitted inhibition curve with a large enough effect; inconclusive = small, poorly fitted or top-dose-only effect; inactive = flat fitted curve, though single readings scatter.

Tests used:
Test in all cases: qHTS profiling for inhibitors of Plasmodium falciparum proliferation (AID 504749); also: nearly all actives have a fitted effect of over 60% in size
Settings in all cases: P. falciparum in erythrocytes, SYBR Green DNA, 72 h; series mostly up to 28.7 µM
CP265 = system: CP265
Outline: (§1)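 P. falciparum-infected erythrocytes (0.3% parasitemia, 2.5% hematocrit) incubated with compound 72 h at 37 C, 5% CO2. Parasite DNA detected by SYBR Green after lysis, overnight at room temperature; normalised to 0.29 uM artemisinin and DMSO.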

CP266 = system: CP266
Outline: as §1

CP268 = system: CP268
Outline: as §1

CP269 = system: CP269
Outline: as §1

CP286 = system: CP286
Outline: as §1

CP291 = system: CP291
Outline: as §1

CP297 = system: CP297
Outline: as §1

CP305 = system: CP305
Outline: as §1

CP315 = system: CP315
Outline: as §1

CP325 = system: CP325
Outline: as §1

CP329 = system: CP329
Outline: as §1

CP335 = system: CP335
Outline: as §1

DFO2036 = system: DFO2036
Outline: as §1

DIV14 = system: DIV14
Outline: as §1

DIV17 = system: DIV17
Outline: as §1

DIV30 = system: DIV30
Outline: as §1

ECU = system: ECU
Outline: as §1

FAB9 = system: FAB9
Outline: as §1

GB4 = system: GB4
Outline: as §1

JCK = system: JCK
Outline: as §1

N140 = system: N140
Outline: as §1

P93_24 = system: P93_24
Outline: as §1

P94_40 = system: P94_40
Outline: as §1

PAD = system: PAD
Outline: as §1

PC15 = system: PC15
Outline: as §1

PC26 = system: PC26
Outline: as §1

PC49 = system: PC49
Outline: as §1

SC27B = system: SC27B
Outline: as §1

TAB109 = system: TAB109
Outline: as §1

TAB113 = system: TAB113
Outline: as §1

TAB165 = system: TAB165
Outline: as §1

Measured: Potency

CC(C)(O)c1ccccc1CC[C@H](SCC1(CC(=O)O)CC1)c1cccc(/C=C/c2ccc3ccc(Cl)cc3n2)c1
inactive: CP265 | CP266 | CP268 | CP269 | CP286 | CP291 | CP297 | CP305 | CP315 | CP325 | CP329 | CP335 | DFO2036 | DIV14 | DIV17 | DIV30 | ECU | FAB9 | GB4 | JCK | N140 | P93_24 | P94_40 | PAD | PC15 | PC26 | PC49 | SC27B | TAB109 | TAB113 | TAB165
